Screens deposited in PubChem by National Center for Advancing Translational Sciences (NCATS).
ALDH1A1 block = ALDH1A1 (human) enzyme inhibition | P00352 | Purified ALDH1A1, NADH fluorescence, propionaldehyde substrate | Potency, µM (highest dose often 75.3 µM), without a hit: at the top dose activity, negative = inhibition, usual class: inhibitors | hit rate 7.3% among 220,000; active = well fitted inhibition curve with a large enough effect, not every such curve was filed as active; inconclusive = small, poorly fitted or top-dose-only effect, or another doubt; inactive = no such curve, though single readings can be large or run the other way;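 also: potency is read from the fitted curve at half-maximal effect; plate controls were no enzyme wells and a reference inhibitor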
Target sequence (P00352 whole entry, looked up): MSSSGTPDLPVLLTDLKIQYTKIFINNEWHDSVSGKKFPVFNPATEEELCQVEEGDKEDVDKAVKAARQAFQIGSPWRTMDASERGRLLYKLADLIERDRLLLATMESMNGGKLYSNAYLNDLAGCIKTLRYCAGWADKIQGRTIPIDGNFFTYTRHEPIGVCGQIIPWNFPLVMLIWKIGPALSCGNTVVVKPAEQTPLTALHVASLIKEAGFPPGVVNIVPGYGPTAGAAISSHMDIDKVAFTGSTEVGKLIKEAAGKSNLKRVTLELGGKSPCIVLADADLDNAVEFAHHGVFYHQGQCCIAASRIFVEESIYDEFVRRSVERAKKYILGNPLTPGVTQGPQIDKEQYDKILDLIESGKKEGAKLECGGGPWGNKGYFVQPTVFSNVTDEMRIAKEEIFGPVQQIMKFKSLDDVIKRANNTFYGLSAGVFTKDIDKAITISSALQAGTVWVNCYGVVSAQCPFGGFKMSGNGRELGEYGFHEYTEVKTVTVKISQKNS
HttQ103 aggreg = reduces HttQ103-GFP aggregates in PC12 cells | PC12 HttQ103-GFP aggregates, Acumen cytometry, 40 h | Potency, µM (doses to about 46.1 µM), inactives show at the highest dose activity change, negative = inhibition, actives largely listed as inhibitors | hit rate 1.1% among 220,000; also: potency is read from the fitted curve at half-maximal effect; % is scaled to controls: 0 for no effect and ±100 for the full control effect; nearly all actives have a fitted effect of over 60% in size
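Quantitative HTS on tebufenozide-induced (100 nM) PC12 cells stably expressing polyQ103 Huntingtin exon 1–GFP. Reduction of bright GFP aggregates, detected by laser scanning cytometry after lysis, identified actives across the titration.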
PNC assembly inh = perinucleolar compartment assembly inhibition; PC3M PTB-GFP, PNC prevalence imaging, 16 h; stronger effect = lower value; activity change (PNC), negative = inhibition, % at 10 µM; hit rate 3.1% among 140,000;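 active = readout at or below -70, meaning at least 70% loss of cells showing the perinucleolar compartment, a nuclear body marking cancer cells; inconclusive = readout between -30 and a set limit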;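 also: plate controls were DMSO wells for no effect and camptothecin positive control wells for full effect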
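Compounds are pinned in duplicate onto adhered PC3M cells stably expressing GFP-tagged PTB and incubated 16 h at 37 C. Cells are then fixed, nuclei stained with Hoechst, and PNC-positive cells counted.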
HTT cytoprotect = Huntington cell model cytoprotection by ATP luminescence. hit rate 0.14% among 230,000. Potency, µM (titrated, usually from 56.4 µM), for inactives: cytoprotection (ATP increase), hits mostly activators. PC12 HTT-Q103 induced, cytoprotection, ATP luminescence, 40 h; also: potency is read from the fitted curve at half-maximal effect; % of control where 0% means no effect; nearly all actives have a fitted effect of over 45% in size
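Compounds added alongside 100 nM tebufenozide, which induces toxic Q103 huntingtin exon 1-GFP in stable PC12 cells; surviving cells quantified by luminescent ATP measurement. Medium: phenol red-free DMEM, 5% equine and 5% calf serum.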
HPGD inh = blocks human HPGD enzyme activity; Potency, µM, inactives show top-dose activity change, negative = inhibition, actives largely listed as inhibitors; hit rate 4.3% among 150,000; purified HPGD, NADH fluorescence kinetic, PGE2 substrate; P15428; active = well fitted inhibition curve with a large enough effect, not every such curve was filed as active; inconclusive = small, poorly fitted or top-dose-only effect, or another doubt; inactive = no such curve, though single readings can be large or run the other way; also: potency is read from the fitted curve at half-maximal effect; % is scaled to controls: 0 for no effect and ±100 for the full control effect
Target sequence (P15428 whole entry, looked up): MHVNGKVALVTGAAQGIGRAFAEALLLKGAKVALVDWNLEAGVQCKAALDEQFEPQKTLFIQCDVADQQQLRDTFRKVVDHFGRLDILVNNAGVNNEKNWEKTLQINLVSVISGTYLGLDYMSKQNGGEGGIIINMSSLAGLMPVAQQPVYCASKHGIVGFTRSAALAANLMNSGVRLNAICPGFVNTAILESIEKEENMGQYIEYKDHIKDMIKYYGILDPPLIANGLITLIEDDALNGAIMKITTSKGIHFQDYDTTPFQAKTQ
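20 nM HPGD preincubated 15 min at room temperature with compound in 50 mM Tris-HCl pH 8, 0.01% Tween 20. Started with 1 mM NAD+ and 30 uM prostaglandin E2; NADH fluorescence (360/450 nm) read 5 times over 30-s intervals, last minus first.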
CBFb-RUNX1 inh = CBF-beta/RUNX1 interaction disruption. Q01196+Q13951. AlphaScreen CBFb-His/RUNX1-biotin binding, biochemical. Potency, µM (doses to about 59.8 µM), for inactives: at the highest dose activity, negative = inhibition, actives largely listed as inhibitors. 230,000 tested, under 10 active; also: % of control where 0% means no effect
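Read-out: AlphaScreen. Format: His-CBF-beta with biotinylated RUNX1 (30 nM each) preincubated 20 min, compound 15 min, Ni-chelate plus streptavidin beads 90 min; room temperature throughout.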
Active calls of the source: *; ? = inconclusive; / = no result given; ! = not confirmed by another sample; [ ] = dose if it differs, or a comment. Rows were chosen to be rich in hits. Some 11% of all compounds tested hit in one or more screens of this group. Unless noted, calls follow the shape of the dose curve; as a rule, active = well fitted curve in the direction sought with a large enough effect; inconclusive = small, poorly fitted or top-dose-only effect, or another doubt; inactive = no such curve, though single readings can be large; an effect the other way counts as inactive or inconclusive.

SMILES | ALDH1A1 block | HttQ103 aggreg | PNC assembly inh | HTT cytoprotect | HPGD inh | CBFb-RUNX1 inh
O=C(CNC(=S)NC(=O)c1cccs1)c1ccccc1 | 7.9µM* | 9% | ? | -12%[10 µM] | -18% | -5%
O=C(c1ccc(Cl)cc1)N1CCN(c2nc(N3CCCCC3)nc(N3CCCCC3)n2)CC1 | / | / | / | 0%[10 µM] | / | /
COc1ccc(C(=O)n2nc(-c3ccc(OC)cc3)nc2N)cc1 | -1% | -7% | ? | 4%[10 µM] | -19% | 16%
COC(=O)c1ccc2c(=O)n(CCN3CCOCC3)c(SCC(=O)C(C)(C)C)nc2c1 | 13µM* | -2% | 40 | -4% | -9% | 3%
Cc1ccc(C)c(S(=O)(=O)NCc2ccncc2)c1 | 9% | 10µM* | -24 | -15% | 0% | 3%
CC(OC(=O)Cc1n[nH]c(=O)c2ccccc12)C(=O)Nc1cccc([N+](=O)[O-])c1 (configuration not stated) | 4% | 13% | / | -7% | / | 3%
O=C(NCc1ccco1)c1cccc(NC(=O)c2ccccc2)c1 | -1% | -24% | 22 | 2% | -28% | 3%
S=C(Nc1ccccc1)Nc1nc2ccccc2n1CCOc1ccc(Br)cc1 | 9.5µM* | 20%[9.22 µM] | ? | ? | -24% | -4%
Nc1nc(C2CC(=O)OC23CCCCC3)cs1 (configuration not stated) | ? | -5% | -119* | 6%[10 µM] | -7% | -1%
Cc1ccc(C(c2nnnn2C2CCCCC2)N(C)C2CCCCC2)cc1 (configuration not stated) | -3% | 11µM* | -7 | 1% | -2% | 1%
Cc1ccc(Nc2c([N+](=O)[O-])c(=O)n(C)c3ccccc23)cc1C | 8.9µM* | 5% | 4 | -21%[10 µM] | -11% | -11%
CCOc1ccccc1C1C(C#N)=C(N)SC(N)=C1C#N | 5% | -5% | 4 | -3%[10 µM] | -17% | 1%
Cc1ccc(-c2c(C#N)c(N)nc3c2CCCC3)o1 | ? | -7% | / | 16%[10 µM] | / | 11%
CC(Oc1ccc(-c2ccccc2)c(F)c1)c1ccn(S(=O)(=O)c2ccc(F)cc2)n1 (configuration not stated) | 1% | ? | -100* | 6%[10 µM] | -13% | 11%
COCCNC(=O)c1ccc(NC(C)=O)cc1 | -2% | ? | -21 | -14% | 20µM* | 4%
CCC(C)N=C1Sc2nc3ccc(C)cc3cc2CN1CCOC (configuration not stated) | 14µM* | -19% | / | ? | / | 4%
CC(C)(C)C(=O)NC(=S)Nc1ccccc1C(=O)Nc1ccccc1 | 25µM* | 5% | 45 | 8% | -3% | -1%
CCc1nnc(NC(=O)c2ccc(S(=O)(=O)N3CCc4ccccc4C3)cc2)s1 | 3% | 14% | -85* | 3%[10 µM] | -13% | 9%
CC(=O)n1c2ccccc2c2ccccc21 | 16% | 16% | 59 | -8% | -16% | 7%
COc1cc(NS(=O)(=O)c2ccc(OC)c(C)c2C)c(OC)cc1Cl | ? | -31% | -108* | -59% | -17% | 5%
CC1=NN(c2ccc(Cl)cc2)C(=O)C1 | 0.63µM* | ? | / | 25% | / | 3%
COc1cc(C(=O)Oc2cccc(C=O)c2)cc(OC)c1OC | ? | 5% | 21 | -10% | -1% | 0%
C/C(=N\NC(=O)c1ccncc1)c1ccc2ccccc2c1O | 3%[13.5 µM] | / | / | -33%[10 µM] | -12% | /
COc1cccc(/C=C/C(=O)c2ccc(NS(=O)(=O)c3ccc(C)cc3)cc2)c1 | -8% | 14% | ? | 18%[10 µM] | -16% | -14%
COCCn1c(=S)[nH]c2cc(C(=O)NCCCN3CCOCC3)ccc2c1=O | 16µM* | -3% | 8 | -5%[0.074 µM] | -15% | 5%
SMILES | ALDH1A1 block | HttQ103 aggreg | PNC assembly inh | HTT cytoprotect | HPGD inh | CBFb-RUNX1 inh
Cc1noc2c1C(c1ccc(N(C)C)cc1)C1=C(CC(C)(C)CC1=O)N2 (configuration not stated) | 22µM* | ? | 64 | -11% | -17% | 6%
O=C(CCCN1CCN2CCCC2C1)c1ccc(F)cc1 (configuration not stated) | / | -5% | / | ? | / | /
FC(F)Oc1ccc(NC(=S)Nn2cnnc2)cc1 | 7.9µM* | -10% | / | 11% | / | -3%
CCN(C(=O)Cn1c(=O)n2nc(CCn3nc(C)cc3C)nc2c2ccccc21)c1cccc(C)c1 | ? | 22% | 0 | -4% | -4% | 3%
COc1ccc2c(c1)CC/C(=C\Nc1ccc3c(c1)OCO3)C2=O | 2µM* | -5% | 5 | -89% | -30% | ?
CC1CCN(c2nncc3ccccc23)CC1 | -3% | -3% | -93* | -25%[10 µM] | -5% | 7%
C1OCOCO1 | 6% | 17% | / | 66% | -10% | 11%[21.7 µM]
CC(=O)OC[C@@H]1O[C@@H](O/N=C2/C[C@@H](O)[C@@H](O)[C@@H]3[C@H]4C(=O)N(c5ccc(F)cc5F)C(=O)[C@@H]4CC[C@H]23)[C@H](OC(C)=O)[C@H](OC(C)=O)[C@@H]1OC(C)=O | 1%[13.5 µM] | / | / | 5%[10 µM] | / | 15%[13.1 µM]
CCN(C(=O)COC(=O)c1cccnc1Nc1ccccc1F)C1CCS(=O)(=O)C1 (configuration not stated) | 7% | 6% | -17 | 16%[10 µM] | -7% | -3%
O=C(COC(=O)CCSc1ccccc1)NCc1ccccc1Cl | 7% | 5% | 29 | 14%[10 µM] | 18µM* | 10%
N#Cc1c(NC(=O)CCC(=O)O)sc2c1CCCCC2 | 14µM* | 1%[9.22 µM] | / | 4%[10 µM] | / | -11%
